# Results: PubChem BioAssay (NCI)
# This is part of a sample that, as a whole, favours compounds with a hit. Of some 83,000 tested, about 20% had one in any assay.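 96-well plates, one dose, 48 hours. Percent growth reported; active if below 10.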 Unmarked numbers belong to inactive results. Calls of active or inactive are those of the source.
# Assays:
# Assay in all cases: NCI-60 one-dose screen, 48 h (100 = growth as untreated, 0 = no growth, -100 = all killed)
# Details in all cases: 10 µM
# SK-MEL-2 melanoma = system: SK-MEL-2 melanoma
# UO-31 renal = system: UO-31 renal
# TK-10 renal = system: TK-10 renal
# ACHN renal = system: ACHN renal
# A498 renal = system: A498 renal
# MOLT-4 leukemia = system: MOLT-4 leukemia
# CAKI-1 renal = system: CAKI-1 renal
# CCRF-CEM leukemia = system: CCRF-CEM leukemia
# SN12C renal = system: SN12C renal
# EKVX NSCLC = system: EKVX NSCLC
SMILES,growth (SK-MEL-2 melanoma),growth (UO-31 renal),growth (TK-10 renal),growth (ACHN renal),growth (A498 renal),growth (MOLT-4 leukemia),growth (CAKI-1 renal),growth (CCRF-CEM leukemia),growth (SN12C renal),growth (EKVX NSCLC)
O=C(O)CCCCCCCCCCN1C(=O)/C(=C/c2cnc(-c3ccccc3)s2)SC1=S,93.2%,77.5%,150%,70.3%,99.8%,39.1%,–,–,–,–
Cn1cc(-c2cc(N)n3nc(-c4c[nH]c5ccc(Br)cc45)cc3n2)c2cccnc21,-56.4% (active),-78.8% (active),-85.9% (active),-98.9% (active),-85.9% (active),-23.8% (active),-60.7% (active),-19.1% (active),–,–
COc1cccc2nc(Nc3cccc(NC(=O)c4ccc(CN5CCCN(C)CC5)c(C(F)(F)F)c4)c3)ccc12,-87.4% (active),-97.2% (active),-89.4% (active),-100% (active),-91% (active),-42.8% (active),-100% (active),-54.3% (active),-79.9% (active),–
COc1ccc(-c2nc(-c3ccccc3)c(-c3ccccc3)n2-c2ccc(S(=O)(=O)Nc3ncccn3)cc2)cc1OC,108%,51.7%,91.8%,82.6%,55%,70.5%,76.5%,69%,76.3%,–
COC(=O)C[C@](O)(CCCC(C)(C)O)C(=O)O[C@H]1C(OC)=C[C@@]23CCC(=O)N2CCc2cc4c(cc2[C@@H]13)OCO4,110%,65%,101%,101%,76.6%,73.4%,94.3%,101%,115%,–
CCOC(=O)C1=C(N)N(c2ccccc2)C2=C(C(=O)CC(C)(C)C2)C1c1ccccc1OC (stereo not given),109%,74.4%,106%,103%,98.7%,105%,97.2%,100%,92.6%,–
O=C(N=Nc1c(O)[nH]c2ccc(Br)cc12)c1ccc2nc(-c3ccccc3)[nH]c2c1,-89.7% (active),27.3%,-25.5% (active),-47.3% (active),-55.3% (active),-29% (active),16.8%,-16% (active),–,–
CCCn1c(=O)c2[nH]c(-c3ccc(OCc4nc5ccccc5[nH]4)cc3)nc2n(CCC)c1=O,81.6%,35.7%,17.4%,32.4%,-10.5% (active),70.7%,39.1%,87.8%,2.85% (active),–
Cc1noc2c(Cc3ccc([N+](=O)[O-])cc3)nn(CC(=O)N/N=C/c3ccc(Br)cc3)c(=O)c12,116%,57.7%,112%,43.6%,121%,103%,84%,103%,81%,–
COC[C@@H](CC(C)C)N=C1NC(=O)/C(=C/c2ccc3ncsc3c2)N1,-70.7% (active),–,27.8%,6.22% (active),-7.78% (active),11.1%,4.39% (active),–,13.6%,–
O=C(c1ccc(O)cc1)C1[C@H](c2ccccc2Br)[C@@H](c2ccccc2)NC12C(=O)Nc1ccc(Cl)cc12 (stereo not given in full),-72.9% (active),13.6%,7.92% (active),2.5% (active),9.06% (active),-16.2% (active),8.16% (active),4.97% (active),-46.3% (active),–
Cc1ccc(C(=O)NNC(=O)CSc2nc3ccccc3c(=O)[nH]2)cc1,107%,75.2%,107%,107%,94.6%,96.4%,95.7%,98.8%,94.1%,–
O=C(CNc1nc(-c2ccccc2)cs1)Nc1ccc([N+](=O)[O-])cc1Cl,20.1%,25.5%,52.9%,38.8%,55%,11%,44.9%,15.3%,13.4%,–
CC(C)C1=C[C@@]23CC[C@@H]4[C@](C)(CCC[C@]4(C)C(=O)NCc4ccccc4)[C@H]2C[C@@H]1[C@H]1C(=O)CCC(=O)[C@H]13,99.2%,48.1%,96.9%,70.7%,97.8%,16.2%,88.7%,9.73% (active),83.4%,–
CC(C)C(=O)Nc1ccc(C(=O)NC(=S)Nc2ccc(C(=O)O)cc2)cc1,105%,88.4%,101%,104%,122%,–,99.3%,107%,96.3%,–
COc1cc2c(cc1OC)/C(=C\c1sc(Nc3ccc(O)cc3)nc1O)C(C(=O)O)=N2,-9.38% (active),39.7%,77.4%,37.8%,103%,25.9%,26.9%,19.3%,35.4%,–
CC1(C)CC[C@]23CC[C@]4(C)[C@H](CC[C@@H]5[C@@]6(C)CC[C@H](N)C(C)(C)[C@@H]6CC[C@]54C)[C@H]2[C@H]1OC3=O,-77.2% (active),-96.7% (active),-90.1% (active),-100% (active),-90.3% (active),–,-98.2% (active),-32.4% (active),-96% (active),–
COc1cc(/C=C/C(=O)c2ccc(NC(=O)CSc3nnc(-c4c[nH]c5ccccc45)n3-c3ccccc3)cc2)cc(OC)c1OC,99.9%,75%,117%,89.3%,138%,41.5%,95.7%,60.5%,74.2%,–
O=S(=O)(Nc1ncccn1)c1ccc(-n2c(-c3ccc(Br)cc3)nc(-c3ccccc3)c2-c2ccccc2)cc1,56.8%,20.1%,–,38.5%,-1.34% (active),22.4%,23.7%,18.6%,35.9%,–
S=c1nc(-c2ccccc2)cc(-c2cc3ccccc3nc2Cl)[nH]1,37.5%,–,162%,77.7%,126%,30.8%,57.2%,43.5%,88.3%,–
CCCn1c(O)c(N=Nc2nc(-c3cc4ccccc4oc3=O)cs2)c2cc(Br)ccc21,102%,–,125%,91.1%,130%,107%,96.4%,98.9%,95.2%,–
CCOC(=O)CNC(=O)CN(Cc1ccccc1)C(=O)[C@@]1(C)CCC[C@]2(C)[C@H]3CC4C(C(C)C)=C[C@]3(CC[C@H]21)[C@@H]1C(=O)CCC(=O)[C@H]41,47.4%,47.9%,98.1%,52.9%,120%,15.8%,81.3%,16.4%,50%,–
CC(C)CCSc1nc(NC2CC2)c(C#N)c(-c2ccc(C(C)C)cc2)n1,98.9%,–,99.4%,108%,109%,98.9%,99.3%,95.4%,106%,–
CN1CCN(c2ccc(Nc3nc(N4CCN(S(=O)(=O)c5ccc(F)cc5)CC4)c4sccc4n3)cc2)CC1,-72.7% (active),-87.1% (active),–,-100% (active),-94.3% (active),–,-96.3% (active),-1.97% (active),-86.4% (active),–
COc1ccc(C(=O)/C=C/c2cc(C(F)(F)F)cc(C(F)(F)F)c2)cc1S(N)(=O)=O,-73.8% (active),-100% (active),-89.8% (active),-96.2% (active),2.73% (active),2.98% (active),-83% (active),10.7%,-59.3% (active),–
CCOC(=O)c1c(CSc2ccccc2)n(C)c2cc(CN(C)C)c(O)c(CN(C)C)c12,77.5%,28%,75.9%,59%,118%,49%,57.8%,42.7%,27.2%,–
COc1ccc([C@H]2C(C(=O)c3ccc(Cl)cc3)C3(N[C@@H]2c2ccccc2)C(=O)Nc2ccc(Cl)cc23)cc1 (stereo not given in full),-65.5% (active),-1.98% (active),9.59% (active),1.5% (active),10.4%,12.1%,4.6% (active),21.9%,-86.5% (active),–
Nc1n[nH]c2cccc(C#Cc3cccc(NC(=O)Nc4cc(C(F)(F)F)cc(C(F)(F)F)c4)c3)c12,–,-52.5% (active),-3.32% (active),-25.4% (active),-17.4% (active),-1.46% (active),-15.6% (active),-1.88% (active),-85.9% (active),-30.3% (active)
COc1cc2c3c(n(CCCn4ccnc4)c(=O)c2cc1OC)-c1nc2c(cc1C3=O)OCO2,–,26.5%,110%,3.67% (active),118%,20.9%,–,18.5%,19.7%,91.6%
